Data as given in PubChem BioAssay (NCATS).
Records with an inconclusive call do not appear. Where a call stands in place of a potency, no number is given. Unmarked numbers belong to inactive results. Activity calls are given as the source filed them. Unless noted, the call rests on the fitted dose curve; in most records, active means well fitted curve in the direction sought with a large enough effect in the repeat runs; inconclusive means weak or mixed curves; inactive means no such curve, though single readings can be large; an effect the other way counts as inactive or inconclusive.

Key:
[1] = Primary qHTS for small molecule stabilizers of the endoplasmic reticulum resident proteome: Secreted ER Calcium Modulated Protein (SERCaMP) assay (AID 1508630; active means well fitted curve in the direction sought with a large enough effect; an effect the other way counts as inactive or inconclusive)
Summary of the method: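 The SH-SY5Y reporter protocol was run at 3 concentrations up to 38.3 uM (primary) or 11 concentrations (follow-up): 16 h compound, 100 nM thapsigargin for 4 h, then extracellular luciferase luminescence.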

[2] = A High-Content qHTS Against Drug Library for the Identification of Small Molecules that Inhibit DYT1 Early Onset Primary Dystonia-Associated Cell Pathology (AID 1645839; calls by dose curve; further: potency means the concentration at half of the fitted maximal effect)
Summary of the method: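 High-content imaging quantified EGFP-TorsinA mislocalization in HEK293-derived cells inducibly expressing DYT1 mutant torsinA, after 48 h exposure to compound given together with tetracycline induction. Cell count served as a toxicity channel alongside %pathology.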

[3] = biological target: Cytochrome P450 2D6 (Homo sapiens) (UniProt P10635); assay: Cytochrome P450 family 2 subfamily D member 6 (CYP2D6) small molecule antagonists: luciferase biochemical (cell-free) qHTS assay (AID 1645840); further: nearly all actives have a fitted effect of over 55% in size; further: potency means the concentration at half of the fitted maximal effect
Chain of Cytochrome P450 2D6 (Homo sapiens) (P10635 whole entry, looked up): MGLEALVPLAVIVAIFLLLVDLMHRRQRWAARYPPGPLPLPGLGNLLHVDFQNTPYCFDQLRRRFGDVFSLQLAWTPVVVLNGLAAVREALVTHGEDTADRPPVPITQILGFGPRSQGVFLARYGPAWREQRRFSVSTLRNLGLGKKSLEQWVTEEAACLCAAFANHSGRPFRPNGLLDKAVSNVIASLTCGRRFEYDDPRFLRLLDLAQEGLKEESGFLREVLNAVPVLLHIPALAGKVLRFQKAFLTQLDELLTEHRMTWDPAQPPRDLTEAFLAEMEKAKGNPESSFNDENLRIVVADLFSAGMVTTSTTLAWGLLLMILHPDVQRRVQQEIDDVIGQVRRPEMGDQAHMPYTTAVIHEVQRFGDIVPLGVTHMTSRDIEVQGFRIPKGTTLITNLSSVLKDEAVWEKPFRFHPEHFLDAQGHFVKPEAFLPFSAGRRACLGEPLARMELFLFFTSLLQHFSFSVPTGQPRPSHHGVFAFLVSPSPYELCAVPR
Summary of the method: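 P450-Glo CYP2D6 system: proluciferin substrate converted by enzyme to luciferin, read by luminescence proportional to activity. Enzyme-substrate mix with compound 10 min at room temperature, then NADPH regeneration 1 h before detection reagent.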

[4] = biological target: Cytochrome P450 2C9 (Homo sapiens) (UniProt P11712); assay: Cytochrome P450 family 2 subfamily C member 9 (CYP2C9) small molecule antagonists: luciferase biochemical (cell-free) qHTS assay (AID 1645842); further: nearly all actives have a fitted effect of over 55% in size; further: potency means the concentration at half of the fitted maximal effect
Chain of Cytochrome P450 2C9 (Homo sapiens) (P11712 whole entry, looked up): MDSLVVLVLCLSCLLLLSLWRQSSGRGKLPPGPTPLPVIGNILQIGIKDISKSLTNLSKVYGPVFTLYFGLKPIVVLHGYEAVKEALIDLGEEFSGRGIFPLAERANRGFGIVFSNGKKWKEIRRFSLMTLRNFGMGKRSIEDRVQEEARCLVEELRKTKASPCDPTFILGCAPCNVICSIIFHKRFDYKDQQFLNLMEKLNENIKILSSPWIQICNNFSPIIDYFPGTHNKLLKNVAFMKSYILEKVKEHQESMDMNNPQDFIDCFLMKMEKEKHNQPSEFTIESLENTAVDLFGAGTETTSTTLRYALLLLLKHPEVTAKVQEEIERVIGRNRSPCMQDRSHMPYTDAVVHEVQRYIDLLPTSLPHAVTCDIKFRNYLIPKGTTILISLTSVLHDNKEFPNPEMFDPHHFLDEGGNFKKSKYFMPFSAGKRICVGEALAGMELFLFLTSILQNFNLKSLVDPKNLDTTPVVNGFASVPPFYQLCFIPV
Summary of the method: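 P450-Glo CYP2C9 system: proluciferin substrate with enzyme in mix containing 0.4% BSA, 10 min at room temperature, then NADPH regeneration solution added and incubated 1 h at 37C. Detection reagent stopped reaction; luminescence read after 20 min as RLU.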

[5] = biological target: Cytochrome P450 3A4 (Homo sapiens) (UniProt P08684); assay: Cytochrome P450 family 3 subfamily A member 4 (CYP3A4) small molecule antagonists: luciferase qHTS assay (AID 1645841); further: nearly all actives have a fitted effect of over 45% in size
Chain of Cytochrome P450 3A4 (Homo sapiens) (P08684 whole entry, looked up): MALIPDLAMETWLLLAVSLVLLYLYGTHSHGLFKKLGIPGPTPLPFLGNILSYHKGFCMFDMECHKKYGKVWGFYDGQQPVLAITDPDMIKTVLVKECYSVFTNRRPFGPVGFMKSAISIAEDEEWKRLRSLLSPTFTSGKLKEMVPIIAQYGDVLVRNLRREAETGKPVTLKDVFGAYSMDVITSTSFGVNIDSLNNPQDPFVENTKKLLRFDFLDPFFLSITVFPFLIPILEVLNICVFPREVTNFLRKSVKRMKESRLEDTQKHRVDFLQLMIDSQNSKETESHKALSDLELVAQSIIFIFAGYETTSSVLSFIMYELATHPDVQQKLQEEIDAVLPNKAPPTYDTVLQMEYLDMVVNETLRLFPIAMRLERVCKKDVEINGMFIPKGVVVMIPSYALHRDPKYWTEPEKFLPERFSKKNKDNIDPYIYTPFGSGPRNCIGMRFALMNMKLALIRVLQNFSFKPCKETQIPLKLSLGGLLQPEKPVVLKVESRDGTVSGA
Summary of the method: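 Luminescent CYP3A4 activity readout: compounds plus enzyme-substrate mix 10 min at room temperature, reaction started with NADPH regenerating system for 1 h, stopped with detection reagent, read after 20 min. Ketoconazole served as control.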

[6] = Primary qHTS for inhibitors of nuclear receptor binding SET domain protein 2 (NSD2) in an isogenic RCH-ACV NSD2 p.E1099K mutant (9B) (AID 1645876; active means well fitted curve in the direction sought with a large enough effect; an effect the other way counts as inactive or inconclusive; further: nearly all actives have a fitted effect of over 70% in size)
[7] = Primary qHTS for inhibitors of nuclear receptor binding SET domain protein 2 (NSD2) in an RCH-ACV wild type WT cells (2C) (AID 1645877; active means well fitted curve in the direction sought with a large enough effect; an effect the other way counts as inactive or inconclusive; further: nearly all actives have a fitted effect of over 70% in size)
[8] = Cell Viability qHTS for small molecule stabilizers of the endoplasmic reticulum resident proteome (AID 1508629; active means well fitted curve in the direction sought with a large enough effect; an effect the other way counts as inactive or inconclusive;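 further: human SH-SY5Y neuroblastoma cells carrying the GLuc-SERCaMP reporter; compound exposure about 46 h in total before the viability read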); details: cell viability counter-screen, 100 nM thapsigargin for final 4 h

## CN1CCN(c2c(F)cc3c(=O)c(C(=O)O)cn4c3c2SCC4)CC1
[1]
  Potency: inactive
[2]
  Potency: inactive
[3]
  Potency: inactive
[4]
  Potency: inactive

## NCc1ccccc1Sc1ccccc1CO
[1]
  Potency: inactive
[2]
  Potency: inactive
[3]
  Potency: 4.9 µM (active)
[4]
  Potency: 15.5 µM (active)

## CO[C@]12C[C@@H](COC(=O)c3cncc(Br)c3)CN(C)[C@@H]1Cc1cn(C)c3cccc2c13
[1]
  Potency: inactive
[2]
  Potency: inactive
[3]
  Potency: 0.0155 µM (active)
[4]
  Potency: inactive

## Cc1cc(CC(=O)O)c(C)n1-c1ccc(Cl)cc1
[1]
  Potency: inactive
[2]
  Potency: inactive
[3]
  Potency: inactive

## CCN1/C(=C/C=C/c2sc3ccccc3[n+]2CC)Sc2ccccc21
[1]
  Potency: inactive
[2]
  Potency: 11.2 µM (active)
[3]
  Potency: 2.13 µM (active)
[4]
  Potency: 9.52 µM (active)

## NC(=O)c1ccccc1O
[1]
  Potency: inactive
[2]
  Potency: inactive
[3]
  Potency: inactive
[4]
  Potency: inactive

## CC(=C(CCOC(=O)C(C)C)SSC(CCOC(=O)C(C)C)=C(C)N(C=O)Cc1cnc(C)nc1N)N(C=O)Cc1cnc(C)nc1N
[1]
  Potency: inactive
[2]
  Potency: inactive
[3]
  Potency: inactive
[4]
  Potency: inactive

## Nc1nc(-c2ccccc2)c(Br)c(=O)[nH]1
[1]
  Potency: inactive
[2]
  Potency: inactive
[3]
  Potency: inactive
[5]
  Potency: inactive
[6]
  Potency: inactive
[7]
  Potency: inactive

## COc1ccc(S(=O)(=O)N2c3ccc(Cl)cc3[C@@](O)(c3ccccc3Cl)[C@H]2C(=O)N2CCC[C@@H]2C(N)=O)cc1OC
[1]
  Potency: inactive
[2]
  Potency: inactive
[3]
  Potency: inactive
[4]
  Potency: 15.5 µM (active)

## CC(=O)NC(=O)c1ccccc1O
[1]
  Potency: inactive
[2]
  Potency: inactive
[3]
  Potency: inactive

## CC(C)[N+](C)(C)CC(O)COc1cccc2ccccc12 (configuration not stated)
[1]
  Potency: inactive
[2]
  Potency: inactive
[3]
  Potency: 6.92 µM (active)
[4]
  Potency: inactive

## CC(C)(Cc1c[nH]c2ccccc12)NCC(O)COc1ccccc1C#N (configuration not stated)
[8]
  max response: -6.12%
[1]
  Potency: inactive
[4]
  Potency: inactive
